# Test results reported in PubChem BioAssay AID624330 (Southern Research Specialized Biocontainment Screening …, 2012).
# In all, about 340,000 compounds went through this assay and about 2,100 (0.62%) were called active. The list is a sample of the results. Potency and affinity values are given separately. Unmarked numbers belong to inactive results.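 Rule for the calls: active = first-screen hits whose inhibition reached a set limit at any dose in the follow-up dose series; inconclusive = inhibition above the set first-screen limit but never retested; inactive = the rest.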
# Biological target: Rac GTPase-activating protein 1 (Homo sapiens) (UniProt Q9H0H5)
# Test: MgcRacGAP GTPase-activating activity inhibitors, confirmation, biochemical, ADP Hunter fluorescence, primary and confirmatory (AID 624330);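 note: fluorescence reports GDP produced by GAP-driven GTP hydrolysis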
# Conditions: MgcRacGAP-stimulated Rac1 GTP hydrolysis, at 30 µM, active compounds read high, GST-tagged Rac1 F28L mutant substrate
# Rac GTPase-activating protein 1 (Homo sapiens), sequence (Q9H0H5 whole entry, looked up): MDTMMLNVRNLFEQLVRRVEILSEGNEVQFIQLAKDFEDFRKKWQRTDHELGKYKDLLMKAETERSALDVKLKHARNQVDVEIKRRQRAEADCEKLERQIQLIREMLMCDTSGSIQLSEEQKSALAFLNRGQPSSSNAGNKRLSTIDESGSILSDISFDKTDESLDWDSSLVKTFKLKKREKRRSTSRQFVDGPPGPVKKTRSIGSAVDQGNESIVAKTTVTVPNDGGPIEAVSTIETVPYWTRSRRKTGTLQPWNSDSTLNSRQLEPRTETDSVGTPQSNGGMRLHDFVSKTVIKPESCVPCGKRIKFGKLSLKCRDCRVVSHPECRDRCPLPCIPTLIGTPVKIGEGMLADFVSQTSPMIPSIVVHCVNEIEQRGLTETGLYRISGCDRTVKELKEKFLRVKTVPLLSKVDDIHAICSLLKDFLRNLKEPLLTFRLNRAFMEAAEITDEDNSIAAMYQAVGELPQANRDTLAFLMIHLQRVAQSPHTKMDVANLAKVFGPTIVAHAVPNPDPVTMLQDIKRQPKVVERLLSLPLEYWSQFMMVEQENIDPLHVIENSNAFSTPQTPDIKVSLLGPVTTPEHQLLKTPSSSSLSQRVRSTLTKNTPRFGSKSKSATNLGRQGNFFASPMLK
row,Structure (SMILES),inhibition
1,Cc1cccc(C(C)C)c1NC(=O)Cc1ccc(S(=O)(=O)N2CCOCC2)s1,6.93%
2,COCCC(=O)N1CCCC(CCC(=O)NCc2ccc(F)c(F)c2)C1 (configuration not stated),4.17%
3,COc1ccc2nc3cc([N+](=O)[O-])ccc3c(NNc3ccc([N+](=O)[O-])cc3)c2c1,1.37%
4,COc1cc2c(cc1OC)-c1cc(NC3CC3)nc(=O)n1CC2,3.36%
5,Cc1ccc(NC(=O)c2csc(-c3ccccc3)c2C)cc1,9.66%
6,CCOC(=O)c1c(C)[nH]c(C(=O)CN2CCOCC2)c1C,2.51%
7,CCOC(=O)c1c(C)[nH]c(C(=O)N2CCN(CC)CC2)c1C,2.01%
8,COC(=O)c1cc(OC)c(OC)cc1NC(=O)c1cc(OC)cc(OC)c1,-0.7%
9,CCOc1ccccc1N1CCN(Cc2ccco2)CC1,14.9%
10,CCOc1ccccc1N1CCN(C(=O)CC(C)(C)C)CC1,-0.74%
11,CCC(=O)c1cn(CC(=O)Nc2cc(C)ccc2C)c2ccccc12,13.6%
12,O=C(CNC(=O)c1ccc(Br)o1)NNC(=O)c1ccccc1O,6.63%
13,COc1cc(CC(=O)Nc2ccc(N3CCOCC3)cc2)cc(OC)c1OC,4.24%
14,CCOc1c(Cl)cc(CNc2ccc(N3CCCC3)cc2)cc1OC,36.9%
15,CCOc1cc(CNc2ccccc2)cc(Br)c1OCC(=O)NC(C)(C)C,6.03%
16,CCOc1cc(CNc2ccc3c(c2)OCCO3)cc(Br)c1OC,23.8%
17,CCOc1cc(C(=O)Nc2ccc(N3CCOCC3)cc2)cc(Br)c1OC,2.59%
18,CCOc1cc(CNc2ccc(Br)cc2)cc(Br)c1OCC(=O)NC(C)(C)C,-3.09%
19,CCOc1cc(CNc2ccc3c(c2)OCCO3)cc(Br)c1OCC,30%
20,COc1cc(CNc2ccc(N3CCCC3)cc2)cc(Cl)c1OC,1.89%
21,COCCNC(=O)/C(C#N)=C/c1ccc(O)cc1,15.1%
22,CC(C)CCc1noc(CN2CCC(C(=O)N3CCOCC3)CC2)n1,7.77%
23,Cc1cccc(C2NS(=O)(=O)N=C2N)c1 (configuration not stated),4.81%
24,NC(=O)c1c(NC(=O)C2c3ccccc3Oc3ccccc32)sc2c1CCCCC2,10.9%
25,Oc1c(C=C2N=c3ccccc3=N2)sc(=S)n1-c1ccc2ccccc2c1,9.34%

row,Structure (SMILES),inhibition
1,O=C(CN(c1ccccc1)S(=O)(=O)c1ccccc1)Nc1ccc(F)cc1,-5.62%
2,Cc1ccc(NC(=O)c2ccccc2F)cc1S(=O)(=O)N1CCCCCC1,-2.21%
3,CCn1c(CSc2nc3ccccc3s2)nnc1SCC(=O)c1ccc(O)cc1O,6.52%
4,CCn1c(CSc2nc3ccccc3s2)nnc1SCC(=O)c1ccc(Cl)cc1,-0.25%
5,COc1ccccc1N(CC(=O)NCC1CCCO1)C(=O)CCC(=O)Nc1cc(C)on1 (configuration not stated),2.95%
6,COc1ccc(-c2noc(CN(C)Cc3ccccc3)n2)cc1,15.4%
7,O=C(CCSCc1ccccc1Cl)NC1CCCCC1,5.37%
8,COc1ccccc1Nc1ccc(N)cc1,10.5%
9,O=P(c1ccccc1)(c1ccccc1)c1cc(S(=O)(=O)O)ccc1O,5.95%
10,Nc1cccc2cc(S(=O)(=O)O)ccc12,20.9%
11,COc1ccccc1Nc1ccc(NS(=O)(=O)c2ccc(C(C)=O)cc2)cc1,23.2%
12,Nc1cc(S(=O)(=O)O)cc2ccc(S(=O)(=O)O)cc12,6.2%
13,Nc1ccc2c(O)cc(S(=O)(=O)O)cc2c1,19.4%
14,O=C(O)c1cc2cc(S(=O)(=O)O)ccc2cc1O,6.33%
15,O=Nc1c(O)ccc2cc(S(=O)(=O)O)ccc12,13.3%
16,CCc1ccccc1NC(=O)c1ccc(NCCc2ccccc2)c([N+](=O)[O-])c1,10.6%
17,C/C(=N\NC(=O)c1cccs1)C(C)(C)C,-0.86%
18,O=C(Nc1cccc(F)c1)Nc1ccnn1C1CCN(C(=O)c2ccccn2)CC1,4.39%
19,CC1CCCCC1NC(=O)c1ccco1 (configuration not stated),0.81%
20,COc1cccc(Oc2ccc3nnc(C(F)(F)F)n3n2)c1,-1.34%
21,C[C@@H](O)CNC(=O)c1[nH]cnc1C(=O)Nc1cccc(Cl)c1,16.2%
22,Nc1ccccc1-c1n[nH]c(=S)s1,25.6%
23,CCN(c1ccc(OC)cc1)S(=O)(=O)c1nnc(NC(=O)C(C)C)s1,3.54%
24,O=C(O)c1ccccc1C(=O)c1ccc(-c2ccccc2)cc1,8.16%
25,CCN1CCN(c2ccc(S(=O)(=O)N3CCOCC3)cc2NC(=O)c2ccccc2SC)CC1,3.45%

row,Structure (SMILES),inhibition
1,CCC(=O)Nc1cc(-c2nn(C)c(=O)c3ccccc23)ccc1OC,5.48%
2,O=C(COc1ncnc2cc([N+](=O)[O-])ccc12)NCCc1ccc(Cl)cc1,-7.58%
3,Cc1ccc(NC(=O)c2cc(NC(=O)c3ccco3)ccc2N2CCOCC2)cc1Cl,-19.1%
4,Nc1ccc(C(=O)Nc2ccc3c(O)cc(S(=O)(=O)O)cc3c2)cc1,14.1%
5,O=S(=O)(c1ccccc1)c1cc(O)ccc1O,6.16%
6,CC(=O)Nc1ccc2c(O)cc(S(=O)(=O)O)cc2c1,6.64%
7,Cc1cc(=O)oc2cc(Nc3ccccc3)ccc12,6.98%
8,Cc1ccc(S(=O)(=O)Nc2ccc(O)c(S(=O)(=O)c3ccc(C)cc3)c2)cc1,6.97%
9,O=S(=O)(O)c1cccc2cccc(Nc3ccccc3)c12,13.4%
10,CCCN(CCC)C(=O)C1CCCN(S(=O)(=O)c2ccc3c(c2)oc(=O)n3C)C1 (configuration not stated),7.01%
11,O=C(COC(=O)Cc1ccc(Br)cc1)NC1CC1,4.98%
12,O=C(COc1ccc(Cl)cc1)N(Cc1ccccc1)c1nc(-c2ccccc2)cs1,9.03%
13,O=c1n(-c2ccccc2)c(=O)n2n1CCCC2,-0.32%
14,CCCCN(CC)CCCNC(=O)CC1Oc2ccccc2NC1=O (configuration not stated),0.11%
15,CCOc1ccccc1C(C(=O)NC1CCCC1)N(Cc1ccco1)C(=O)CNC(=O)c1ccco1 (configuration not stated),5.39%
16,O=C(CN1c2ccccc2Sc2ccccc21)NNC(=S)Nc1ccc(Cl)cc1,15.4%
17,CCOC(=O)C(CO)(NC(C)=O)C(=O)OCC,3.77%
18,COc1ccccc1OCc1cc(C(=O)N2CC3C[C@@H]4CC2C[C@H](C3)C4)no1,3.59%
19,CCOc1ccccc1NC(=O)C(NCCc1ccc(OC)cc1)c1ccccc1 (configuration not stated),-0.19%
20,CCOc1ccccc1NC(=O)C(OC(=O)c1ccccc1)c1ccccc1 (configuration not stated),12.2%
21,CN(C)CCNC(C(=O)Nc1cc(Cl)cc(Cl)c1)c1ccccc1 (configuration not stated),5.37%
22,CCOc1ccccc1NC(=O)C(NCC1CCCCC1)c1ccccc1 (configuration not stated),4.44%
23,CCC(C(=O)Nc1cccc(C(F)(F)F)c1)c1ccccc1 (configuration not stated),17.9%
24,CCOc1ccccc1NC(=O)C(OC(=O)C1CC1)c1ccccc1 (configuration not stated),-2.99%
25,CC(NC(=O)c1ccco1)C(=O)N1CCCCC1 (configuration not stated),3.98%

row,Structure (SMILES),inhibition
1,O=C(COC(=O)c1cccnc1Cl)NC1CCCCC1,4.82%
2,CC(C)Cc1cc(C(=O)N2CCN(c3ccc(F)cc3)CC2)no1,0.62%
3,COc1cccc(C(=O)NC(=S)Nc2ccccc2N2CCOCC2)c1,6.71%
4,COc1ccc(C)cc1S(=O)(=O)N1CCC(C(=O)NCCc2ccccc2)CC1,14.5%
5,COC(=O)c1ccc(Cl)c(NC(=O)CSc2nnc(-c3ccncc3)o2)c1,4.07%
6,OC1CCN(Cc2cn(Cc3ccccc3)nc2-c2cc3ccccc3o2)CC1,5.47%
7,O=C(Nc1ccc(Cl)cc1)Nc1nnc(CSCc2ccccc2Cl)s1,12.1%
8,CN(C(=O)COc1ccccc1)c1ccc([N+](=O)[O-])cc1,7.5%
9,Cc1ccccc1OCCNC(=O)c1ccco1,3.61%
10,Cc1ccc(C(=O)NCC(C)NC(=O)c2ccc(C)c(C)c2)cc1C (configuration not stated),4.02%
11,CCOc1ccc(N2CC(C(=O)NCc3ccco3)CC2=O)cc1 (configuration not stated),-1.21%
12,Cc1onc(-c2ccccc2)c1C(=O)NC(=S)NNC(=O)c1ccncc1,0.31%
13,CCCN(C(=O)Cc1csc(-c2ccccc2)n1)C1CCS(=O)(=O)C1 (configuration not stated),4.87%
14,CCOC(=O)c1c(NC(=O)CSc2cccc[n+]2[O-])sc(C(=O)Nc2ccccc2)c1C,7.58%
15,CCOC(=O)c1c(NC(=O)CN2CCN(C)CC2)sc(C(=O)Nc2ccccc2)c1C,8.53%
16,CCOc1ccc(S(=O)(=O)Nc2ccccc2C(=O)Nc2ccccc2N2CCOCC2)cc1,1.24%
17,Cc1ccc(OC(=O)c2cccc(S(=O)(=O)N3CCN(C)CC3)c2)c(Br)c1,10%
18,COc1ccc(N2C(S)=C(C#N)C(=O)NC2c2ccc(OC)c(OC)c2)cc1 (configuration not stated),29%
19,CCOc1ccc(C2NC(=O)C(C#N)=C(S)N2c2ccc(C)cc2)cc1OC (configuration not stated),51%
20,Cc1cc(C)c2[nH]c(=O)c(CN(CC3CCCO3)C(=S)NCc3ccco3)cc2c1 (configuration not stated),10.7%
21,CN(CC(=O)Nc1ccc(S(=O)(=O)N2CCCC2)cc1)Cc1cccc(Cl)c1Cl,4.27%
22,Cc1ccc(CN2CC(C(=O)Nc3nc(C)cs3)CC2=O)cc1 (configuration not stated),-0.43%
